# High-throughput results from PubChem.
# TbREL1 inh: TbREL1 inhibition, primary screen; P86926; inhibition, % at 9.66 µM; actives 0.49% (n = 89,000); TbREL1 RNA ligation, FRET fluorescence;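 active means inhibition above the mean inhibition across all screened compounds plus 3 SD, cut at about 11% in these data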
# Target sequence (P86926 whole entry, looked up): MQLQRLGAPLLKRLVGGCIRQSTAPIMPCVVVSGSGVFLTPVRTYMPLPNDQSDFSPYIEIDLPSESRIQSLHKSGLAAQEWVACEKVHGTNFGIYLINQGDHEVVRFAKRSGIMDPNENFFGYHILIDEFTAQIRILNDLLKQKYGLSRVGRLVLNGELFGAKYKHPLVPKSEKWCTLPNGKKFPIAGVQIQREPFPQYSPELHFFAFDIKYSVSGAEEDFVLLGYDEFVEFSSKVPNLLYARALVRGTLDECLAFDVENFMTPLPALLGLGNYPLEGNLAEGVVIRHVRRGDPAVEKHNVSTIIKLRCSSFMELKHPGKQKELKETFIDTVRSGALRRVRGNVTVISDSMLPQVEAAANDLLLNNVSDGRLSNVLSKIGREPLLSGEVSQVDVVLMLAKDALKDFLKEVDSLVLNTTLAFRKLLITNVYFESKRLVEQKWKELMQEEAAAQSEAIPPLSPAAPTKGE
# TbREL1 conf: TbREL1 inhibition, confirmation. shares compounds with TbREL1 inh. TbREL1 RNA ligation, FRET fluorescence. inhibition, % at 9.66 µM. actives 37% (n = 390);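 active means mean inhibition across replicates above a set limit taken from the earlier primary screen, cut at about 11% in these data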
# Numbers stand for hits; n = inactive. This excerpt belongs to a sample that is enriched for hits.
SMILES,TbREL1 inh,others
O=C(Nc1ccncc1)C1CCCN(S(=O)(=O)c2cccc3cccnc23)C1 (stereo not drawn),n,
COC(=O)C1=C(C)N(C)C(=NCc2ccc(C(F)(F)F)cc2)NC1c1ccccc1C(F)(F)F (stereo not drawn),n,
O=C(c1cc2cc([N+](=O)[O-])ccc2s1)N1CCCCC1,12,TbREL1 conf=n
COc1cc(N=c2ssnc2Cl)c(OC)cc1Cl,n,
O=C(NC1CCCCN(Cc2ccc(Cl)cc2)C1=O)C(c1ccccc1)c1ccccc1 (stereo not drawn),n,
CCCC1CCC2(CC1)CCC2OC(=S)Nc1ccc(Cl)cc1 (stereo not drawn),n,
O=[N+]([O-])c1ccc2[nH]nc(-c3ccccc3)c2c1,n,
O=c1c([N+](=O)[O-])c(Cl)c2ccccc2n1Cc1ccccc1,17,TbREL1 conf=n
CCC(=O)NC1=C(NC(C)c2ccccc2)C(=O)c2ccccc2C1=O (stereo not drawn),n,
COc1ccc(OCCN2CCN(S(=O)(=O)c3ccccc3C#N)CC2)cc1,n,
CCCCOC(=O)CCN1C(=O)/C(=C/c2ccccc2)SC1=S,n,
CCN(C(=O)CN1CCN(c2nc(-c3ccccc3)cs2)CC1)c1ccccc1C,n,
CCn1c(SCc2c(F)cccc2F)nc2sc3c(c2c1=O)CCCC3,n,
NS(=O)(=O)c1ccc(NC(=O)c2cccc(N3C(=O)c4ccccc4C3=O)c2)cc1,12,TbREL1 conf=23
CCCC(C(=O)NCc1ccco1)N(CC1CCCO1)C(=O)CNS(=O)(=O)c1ccc(F)cc1 (stereo not drawn),n,
O=C(O)c1ccccc1-c1ccc(/C=C/c2cc(C(F)(F)F)[nH]c(=O)n2)o1,n,
C#CCOCCOCCOCCNc1nc(N2CCN(C(=O)[C@H](CCCCN)n3cc([C@@H](N)C(C)CC)nn3)CC2)nc(N2CCN(C(=O)[C@H](CCCCN)n3cc([C@@H](N)C(C)CC)nn3)CC2)n1 (stereo partly drawn),16,TbREL1 conf=17
CC1CN(CC(O)COC(c2ccccc2)c2ccccc2)CC(C)O1 (stereo not drawn),n,
CCOC(=O)[C@@]12CCCC=C1N(CCc1ccc(Cl)cc1)C(=O)[C@H]2CC(=O)NCc1cccc2ccccc12,n,
Cc1ccc(C(OCC(O)CN2CCCCC2)c2ccccc2)cc1 (stereo not drawn),13,TbREL1 conf=n
O=C(O)c1ccc(CN2C(=O)CSC2=S)cc1,n,
Cc1ccccc1CS(=O)(=O)Cc1ccc(C(=O)Nc2c(C)cccc2C)o1,n,
Cc1ccccc1NC(=O)CCS(=O)(=O)c1ccccc1,n,
C=CCCC(=O)N[C@H]1CC[C@@]23CCCN2C(=O)CCC[C@H]3[C@H]1C,n,
COc1cccc2sc(N(CCCN(C)C)C(=O)c3ccc(S(=O)(=O)N4CCc5ccccc5C4)cc3)nc12,n,
SMILES,TbREL1 inh,others
CC(C)(N[C@@H](Cc1c[nH]c2ccccc12)C(=O)NCCc1c[nH]c2ccccc12)C(=O)NC1CCCCC1,n,
C[C@H]1[C@@H](NC(=O)/C=C/c2ccccc2)CC[C@@]23CCCN2C(=O)CCC[C@@H]13,n,
COC(=O)C1=C(C)N(Cc2ccccc2C(F)(F)F)C(=NCC2CC2)NC1c1ccc(C(F)(F)F)cc1 (stereo not drawn),n,
COc1ccc(-n2c(COc3ccc(C)cc3)nnc2SCC(=O)c2ccc(-c3ccccc3)cc2)cc1,n,
Cc1ccc(C(=O)C2CCN(CC(=O)N3CCOCC3)CC2)cc1,n,
CCc1ccc2nc(N(CCCN(C)C)C(=O)c3ccc(S(=O)(=O)N4CCCC4)cc3)sc2c1,n,
CC(C)(C)c1ccc(S(=O)(=O)N2CCCC2C(=O)N2CCc3ccccc3C2)cc1 (stereo not drawn),n,
O=C1/C(=C\c2ccco2)SC(=S)N1c1ccccc1,n,
Cc1cc(NS(=O)(=O)c2ccc(NC(=O)CSc3nnc(-c4ccncc4)n3Cc3ccco3)cc2)nc(C)n1,35,TbREL1 conf=n
COc1ccc(-c2c(O)c(C#N)c(-c3ccccc3)n(-c3ccc(OC)cc3)c2=O)cc1,n,
O=C(N/N=C\c1ccccn1)c1cccc(C(=O)N/N=C\c2ccccn2)n1,n,
Cn1c(=O)c(=O)n(C)c2cc(S(=O)(=O)N3CCN(Cc4ccc(F)cc4)CC3)ccc21,n,
Nc1[nH]c(C(=O)c2ccccc2)c(-c2cccnc2)c1C(=O)NCCc1c[nH]c2ccccc12,n,
COC(=O)[C@]12C[C@H](CC(=O)NCCc3ccccc3OC)C(=O)N(CCc3ccc(OC)c(OC)c3)C1=C[C@H](COCc1ccccc1)O[C@@H]2C,n,
Cc1cc(Cl)c(OCCN2C(=O)NC(C)(C)C2=O)c(Br)c1,n,
CCCCNCc1cc(Br)c(OCC(=O)NCc2ccccc2)c(OC)c1,n,
Nc1ccc2c(S(=O)(=O)O)cccc2c1S(=O)(=O)O,n,
c1nc(NCC2CCCCO2)c2cc(-c3ccc4c(c3)OCO4)ccc2n1 (stereo not drawn),n,
COC(=O)C1=C(C)N(Cc2ccccc2C(F)(F)F)C(=NCC2CC2)NC1c1ccc(F)cc1 (stereo not drawn),12,TbREL1 conf=11
NS(=O)(=O)c1ccc(NC(=O)/C=C/c2ccco2)cc1,n,
O=C(CN1C(=O)c2ccccc2C1=O)Nc1cc([N+](=O)[O-])ccc1O,n,
COC(=O)[C@@]12CCCCC=C1N(CCc1ccc(Cl)cc1)C(=O)[C@H]2CC(=O)NCC12CC3CC(CC(C3)C1)C2,n,
Nc1ccc2c(c1)OCCOCCOCCOCCOCCO2,14,TbREL1 conf=n
Nc1ccc(Oc2ccc3c(c2)OCO3)cc1,n,
CCC(=O)N1CCc2cc(Br)c(S(=O)(=O)N3CCCC(C(=O)NC(C)(C)C)C3)cc21 (stereo not drawn),n,
SMILES,TbREL1 inh,others
CCOC(=O)C1CCN(C(=O)C(CCSC)NC(=O)COc2ccccc2)CC1 (stereo not drawn),n,
CCC(=O)c1ccc(OC(=O)c2cnccn2)cc1,17,TbREL1 conf=n
COc1cccc(NC(=O)Nc2c(-c3ccc(C)cc3)nc3ncccn23)c1,n,
COC(=O)c1cccc(-c2ccc(C(c3c(C)[nH][nH]c3=O)c3c(C)[nH][nH]c3=O)o2)c1,15,TbREL1 conf=n
CCOc1ccccc1OCC(=O)Nc1ccc(Cl)cc1Cl,n,
CCC(=O)Nc1cc(C)c(NC(=O)C23CC4CC(CC(C4)C2)C3)cn1,n,
CCCCN1CCN(C(=O)C2CCN(S(=O)(=O)c3ccc4[nH]c(=O)oc4c3)CC2)CC1,n,
O=C(NC(CC1=CCCCC1)c1ccc2ccccc2c1)C(F)(F)F (stereo not drawn),n,
C[C@@H]1O[C@@H](Oc2c(-c3cc(O)c(O)c(O)c3)oc3cc(O)cc(O)c3c2=O)[C@H](O)[C@H](O)[C@H]1O,54,TbREL1 conf=36
Cc1cc(C)c(OCCCNCc2ccccc2)c(Br)c1,15,TbREL1 conf=15
COC(=O)C1=C(C)N(Cc2ccc(C(F)(F)F)cc2)C(=NCC2CC2)NC1c1ccccc1C(F)(F)F (stereo not drawn),14,TbREL1 conf=16
O=C1CC(N2CCOCC2)=NC(=O)N1c1ccc(Br)cc1,n,
CCOC(=O)C1(C(=O)OCC)Cc2c([nH]c3ccccc23)[C@]2(N1)C(=O)N(C)c1ccc(Br)cc12,n,
O=c1c2c([N+](=O)[O-])cc([N+](=O)[O-])cc2sn1Cc1ccccc1,n,
CC(c1ccccc1)n1cc(C(=O)N2CCCN(Cc3ccccc3)CC2)nn1 (stereo not drawn),n,
Cc1cc(NS(=O)(=O)c2ccc(NC(=O)CSc3nnc(-c4ccc(Cl)cc4)n3Cc3ccco3)cc2)nc(C)n1,n,
CCC(=O)Nc1ccc2c(c1)C(=O)c1ccccc1C2=O,14,TbREL1 conf=n
Clc1nssc1=Nc1ccc(Br)cc1,n,
O=C1CCC[C@H]2Cc3nc4ccccc4cc3C[C@]23CCCN13,n,
CSCCC(NC(=O)COc1ccccc1)C(=O)OCC(=O)c1ccccc1 (stereo not drawn),n,
CCC(C(=O)NCc1ccco1)N(C(=O)CNS(=O)(=O)c1ccc(F)cc1)c1ccccc1F (stereo not drawn),36,TbREL1 conf=n
O=C(Nc1ccccn1)c1cc2cc([N+](=O)[O-])ccc2s1,n,
Nn1c(SCC(=O)Nc2cccc(C(F)(F)F)c2)nncc1=O,n,
